Unmarked numbers belong to inactive results. Active and inactive are the calls of the source. Calls come from the whole dose curve; as a rule, active = well fitted curve in the direction sought with a large enough effect in the repeat runs; inconclusive = weak or mixed curves; inactive = flat fitted curve, though single readings scatter.
Assay: qHTS assay to test for compound auto fluorescence at 535 nm (green) in HEK293 cells (AID 720680)
Conditions: green autofluorescence 485/535 nm; series mostly up to 91.3 µM; fluorescence, % of fluorescein: at the top concentration
From the text: U.S. Tox21 Program National Center for Advancing Translational Sciences [NCATS] NIH Chemical Genomics Center [NCGC] U.S. Environmental Protection Agency [EPA] National Institutes of Environmental Health Sciences [NIEHS] National Toxicology Program [NTP] U.S. Food and Drug Administration [FDA] Tox21 Assay Overview: Compound auto fluorescence often interferes with screening of the compound library against various biological targets and signaling pathways. Some of these compounds may have fluorophoric properties. Such properties may interfere with the assay outputs resulting in false positives and/or negatives. To decrease such complications and ensure the compound activities are relevant in terms of biological response, the Tox21 10K compound library was screened for auto fluorescence. From the fluorophores used as reporter signals in our screening assays, the auto fluorescence equivalencies of compounds against three fluorophores have been evaluated: Triamterene, Fluorescein and Rose Bengal sodium for blue, green and red fluorescence, respectively. The fluorescence intensities were measured using Excitation/Emission wavelengths at 405/460nm, 485/535nm and 540/590nm for blue, green and red labels, respectively. This assay includes the green fluorescence data.
Tox21 Assay Protocol Summary: 2,000 HEK293 cells in 5 uL of culture medium containing 10% dialyzed FBS per well were dispensed into black wall/clear bottom 1536-well plates using a Multidrop Combi Dispenser (Thermo Scientific). The assay plates were incubated for 4-5 hr at 37C to allow cell attachment to the well bottom, followed by the transfer of 23 nL compound or DMSO vehicle by a pintool work station (Kalypsys, San Diego, CA). After the assay plates were incubated overnight at 37C and 5% CO2, fluorescence intensities in the assay plates were measured by an Envision (PerkinElmer, Shelton, CT) plate reader using three labels for measuring blue, green and red fluorescence at […] 460, 535 and 590nm respectively.
% is set by controls: 0 for no effect and ±100 for the full control effect.

Compound | Potency | fluorescence, % of fluorescein
COC(C)=O | inactive | 
CCCC1CCC(=O)CC1 |  | 0.0471%
CCCCN(CCCC)CC(O)c1cc(Cl)cc2c1-c1ccc(Cl)cc1/C2=C/c1ccc(Cl)cc1 (stereo not given) |  | 0.0046% [at 46 µM]
O=c1[nH]c2ccccc2n1CCCN1CCN(C(c2ccccc2)c2ccccc2)CC1 |  | 0.0912% [at 46 µM]
CC(C)(C)c1csc(-c2cc3cc(OCc4ccccc4CC(=O)O)ccc3o2)n1 |  | -0.0016%
O=C(O)[C@H](O)[C@@H](O)[C@H](O[C@@H]1O[C@H](CO)[C@H](O)[C@H](O)[C@H]1O)[C@H](O)CO |  | -0.0275% [at 18.6 µM]
CN1CCC[C@@H]1CCO[C@](C)(c1ccccc1)c1ccc(Cl)cc1 |  | -0.0129% [at 46 µM]
O=C(O)c1cccc(C(F)(F)F)c1 |  | 0.0051%
C#C[C@]1(OC(C)=O)CC[C@H]2[C@@H]3CCC4=C/C(=N/O)CC[C@@H]4[C@H]3CC[C@@]21CC |  | -0.0317% [at 46 µM]
O=C1CCc2ccc(OCCCCN3CCN(c4cccc(Cl)c4Cl)CC3)cc2N1 |  | -0.0189% [at 46 µM]
O=S(=O)(O)c1ccc(N=Nc2c(O)ccc3ccccc23)cc1 |  | -0.914%
COC(=O)C1=C(C)NC(C)=C(C(=O)OCCN2CCN(C(c3ccccc3)c3ccccc3)CC2)C1c1cccc([N+](=O)[O-])c1 (stereo not given) |  | -0.0731% [at 46 µM]
O=C(c1ccc(O)c(O)c1)c1ccc(O)cc1O |  | 0.0185%
COc1cccc2c1C(=O)c1c(O)c3c(c(O)c1C2=O)C[C@@](O)(C(C)=O)C[C@@H]3O[C@H]1C[C@H](N)[C@H](O)[C@H](C)O1 | inactive | 
CCC(=O)OC(=O)CC |  | 0.0084%
Cc1cc(C(C#N)c2ccc(Cl)cc2)c(Cl)cc1NC(=O)c1cc(I)cc(I)c1O (stereo not given) |  | 0.493% [at 46 µM]
Nc1nc(-c2ccccc2)cs1 |  | 0.0129%
CCc1ccc(Br)cc1 |  | -0.0392% [at 95.7 µM]
O=C(/C=C/c1ccc(O)c(O)c1)O[C@@H](C(=O)O)[C@@H](OC(=O)/C=C/c1ccc(O)c(O)c1)C(=O)O |  | 0.0538%
C#C[C@]1(OC(C)=O)CC[C@H]2[C@@H]3CCC4=C[C@@H](OC(C)=O)CC[C@@H]4[C@H]3CC[C@@]21C | inactive | 

Compound | Potency | fluorescence, % of fluorescein
C[C@H]1NCc2cc(-c3ccc4c(=O)c(C(=O)O)cn(C5CC5)c4c3OC(F)F)ccc21 |  | 0.0388% [at 46 µM]
CC1(C)CCC[C@]2(C)[C@H]3CC(=O)O[C@]3(C)CC[C@@H]12 |  | 0.0411%
CCCCCCC1CCCC(=O)O1 (stereo not given) |  | 0.0003%
COCCOc1cc2cc(C(=O)NC3CCN(C(C)C)CC3)n(CC(=O)Nc3ccc(Cl)cn3)c2cn1 |  | -0.0609%
CC(C)(C)C1CCC(=O)CC1 |  | 0.0076%
CC1(C)CCC[C@]2(C)[C@H]3CCO[C@]3(C)CC[C@@H]12 |  | 0.0355%
CC(C(=O)O)c1ccc2c(c1)[nH]c1ccc(Cl)cc12 (stereo not given) |  | -0.0429% [at 46 µM]
Nc1cc(Cl)c(O)c(Cl)c1 |  | 0.0291%
O=C1CCCCCCCCCCCCCCCO1 |  | 0.0722%
Cc1nc(-c2ccc(Cl)cc2)oc1COC(C)(C)C(=O)O |  | -0.137% [at 46 µM]
OC/C=C/CO |  | -0.0402%
CCCCC/C=C\C/C=C\CCCCCCCC(=O)O | inactive | 
COc1cc2nc(N3CCN(C(=O)c4ccco4)CC3)nc(N)c2cc1OC |  | 0.0204% [at 46 µM]
CCCCCCOC(=O)C(C)CC (stereo not given) |  | 0.0025%
CCCCOC(=O)CO |  | -0.113%
Oc1c(I)cc(Cl)c2cccnc12 | inactive | 
C[Si](Cl)(c1ccccc1)c1ccccc1 |  | -0.0161%
CCCCCCCCCCCCOCCOCCOCCOCCOCCOCCOCCOCCOCCO |  | 0.202% [at 46 µM]
C/C=C/C=C/COC(=O)C(C)C |  | 0.208%
CC(=O)OCC=C(C)C |  | -0.0088%
